The values that follow come from PubChem BioAssay (NCI).

Where “and” joins values, the source holds several entries; their conditions need not be identical. Equal entries are not always repeated. Compounds without any hit were thinned out: in the full panel of roughly 83,000, 20% have a hit.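 Negative percent growth values reflect cell death: -40 means 40% of the cells present at the start died, and -100 means all died.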 Values without a mark were called inactive. Calls of active or inactive are those of the source. How the source made its calls: active means growth percent below 10; inactive means the rest.

Common to all, as to test: NCI-60 one-dose screen, 48 h (100 = growth as untreated, 0 = no growth, -100 = all killed)
Test [1] concerns DU-145 prostate. Conditions: 10 µM unless noted.
For test [2], the system named is K-562 leukemia. Particulars: 10 µM unless noted.
Test [3] deals with MALME-3M melanoma. Particulars: 10 µM unless noted.
The subject of test [4] is MDA-MB-231 breast. Conditions: 10 µM unless noted.
Test [5] has as its system RXF 393 renal. Particulars: 10 µM unless noted.
The subject of test [6] is SF-268 CNS. Conditions: 10 µM unless noted.
Test [7] relates to SF-295 CNS. Conditions: 10 µM unless noted.
In test [8] the test system is SF-539 CNS. Particulars: 10 µM unless noted.
For test [9], the system named is UACC-257 melanoma. Conditions: 10 µM unless noted.
Test [10] relates to M14 melanoma. Conditions: 10 µM unless noted.
Test [11] deals with HCT-15 colon. Particulars: 10 µM unless noted.
Test [12] relates to HT29 colon. Conditions: 10 µM unless noted.
In test [13] the test system is SNB-75 CNS. Particulars: 10 µM unless noted.
Test [14] concerns SNB-19 CNS. Particulars: 10 µM unless noted.
In test [15] the test system is PC-3 prostate. Particulars: 10 µM unless noted.
Test [16] relates to SK-MEL-5 melanoma. Particulars: 10 µM unless noted.
Test [17] relates to UACC-62 melanoma.
Test [18] concerns LOX IMVI melanoma. Particulars: 10 µM unless noted.
The subject of test [19] is SK-MEL-28 melanoma. Conditions: 10 µM unless noted.
Test [20] deals with U251 CNS. Particulars: 10 µM unless noted.

Turning to `Cc1cc(O)c2cc3c(O)c(O)ccc3cc2c1`, the growth in [1] was 105%; in test [2], 90.8%; in test [3], 109%; in test [4], 95.2%; in test [5], 107%; in [6] it was 135%. Further, the growth in test [7] is 109%; in test [8] it was 100%; in test [9], 132%; in [10] it was 128%; in [11], 113%; in [12] it was 125%. For the same compound, the growth in test [13] is 127%; in test [14], 108%; in test [15], 97.1%; in [16], 94.8%; in test [17] (10 µM) it was 114%; in test [17] (100 µM), -27.7% (active) and -63.9% (active). In addition, the growth in test [18] is 112%.

Take `COC(=O)CSc1ccc(Cl)cc1`: the growth in [1] was 111%; in test [2], 89.6%; in [3], 95.5%; in [4], 116%; in [5], 136%; in test [6], 119%. Also, the growth in [7] is 107%; in [8], 97.3%; in [9], 104%; in test [10], 103%; in [11], 106%; in test [12], 103%. Also, the growth in test [13] was 94.9%; in test [14], 103%; in test [15], 107%; in test [16] it was 114%; in test [17] (10 µM unless noted) it was 114%; in [18], 102%. Also, in test [19], the growth was 108%.

As to `CCCCc1nc(Cl)c(C2CC(c3ccc(S(N)(=O)=O)cc3)=NN2c2cc(Cl)cc(Cl)c2)[nH]1` (configuration not stated), the growth in test [1] was 70.8%; in test [2], 16%; in test [3], 65.3%; in test [4] it was 35.2%; in test [5], 48.4%; in test [6], 49.4%. In addition, the growth in test [7] was 50.3%; in [8] it was 91.4%; in test [9] it was 55.4%; in test [10] it was 18.7%; in test [11], 45.7%; in test [12], 23.3%. The growth was 62.2% in test [13]; 36.4% in test [14]; 36.4% in test [15]; 57.9% in test [16]; 38.8% in test [17] (10 µM unless noted); -6.25% (active) in test [18]. Further, the growth in test [19] is 55.2%.

Take `C[C@@H]1N=C(c2ccc3ccccc3c2)Nc2nc3ccccn3c2C1=O`: the growth is 73.3% in test [1]; 27.6% in [2]; 42.3% in test [3]; 52.5% in test [4]; 49.9% in test [5]; 58% in test [6]. In addition, the growth in test [7] was 14.9%; in test [8], 37.2%; in test [9] it was 40.9%; in test [10], 19.8%; in [11] it was 33.8%; in [12], 5.93% (active). Further, the growth is 37.1% in [13]; 53.3% in [14]; 52% in [15]; 35.3% in test [16]; 48.8% in test [17] (10 µM unless noted); 48.5% in test [18]. Moreover, in [19], the growth was 59.9%.

For the compound `CSC1=N/C(=C\c2cccc(OCc3ccc(Cl)cc3)c2)C(=O)N1`, the growth is 77.7% in test [1]; 81.7% in [2]; 99% in test [3]; 99.8% in test [4]; 104% in [5]; 85.3% in test [6]. Besides, the growth is 87.6% in test [7]; 99% in test [8]; 100% in test [9]; 88% in test [10]; 81.4% in test [11]; 76.7% in test [12]. Moreover, the growth was 82.5% in [13]; 90.4% in [14]; 76% in test [15]; 77.7% in [16]; 70.4% in test [17] (10 µM unless noted); 84.2% in test [18]. For the same compound, in [19], the growth is 100%.

As to `CCC1N=C(N)N=C(N)N1c1ccc(Cl)cc1` (configuration not stated), the growth in test [1] is 105%; in [2] it was 57.1%; in test [3], 61.6%; in [4], 99.5%; in test [5], 89.3%; in test [6], 77.2%. Also, the growth in test [7] was 88.9%; in [8], 109%; in test [9] it was 88.1%; in test [10], 79.7%; in test [11] it was 105%; in test [12] it was 72.1%. In addition, the growth in test [13] was 91.7%; in test [14], 106%; in [15], 62.6%; in test [16], 49.5%; in [17] (10 µM unless noted), 100%; in test [18] it was 68.6%. In addition, in [19], the growth is 101%.

For the compound `O=[N+]([O-])c1ccc(N/N=C/c2ccccc2O)nc1`, the growth in test [1] is 48.7%; in test [2] it was 21.9%; in [3], 78.5%; in test [4], 52.3%; in test [5], 38.1%; in test [6], 40.1%. For the same compound, the growth was 35.2% in test [7]; 42.9% in test [8]; 32% in test [9]; 29.5% in [10]; 29.9% in test [11]; 47% in test [12]. Also, the growth was 52.9% in [13]; 56.2% in test [14]; 45.8% in test [15]; 20% in test [16]; 42.7% in test [17] (10 µM unless noted); 26.4% in [18]. In test [19], the growth was 62%.

For `COc1ccc(C(=O)OC2C(OC3C(O)COC(O[C@H]4C[C@H]5[C@@H]6CC=C7C[C@@H](O)CC[C@]7(C)[C@H]6CC[C@]5(C)[C@H]4[C@H](C)C(=O)CCC(C)C)C3OC(C)=O)OCC(O)C2O)cc1` (some centres not stated), the growth is 28.5% in test [1]; -50.3% (active) in test [2]; -12.7% (active) in test [3]; 10.6% in test [4]; -71.9% (active) in test [5]; -12.6% (active) in test [6]. The growth is -64.5% (active) in test [7]; -69.8% (active) in [8]; -60.3% (active) in [9]; -69.3% (active) in [10]; -51.5% (active) in test [11]; 0.168% (active) in test [12]. Besides, the growth in test [13] is -9.67% (active); in test [14], -22.8% (active); in test [20] it was -42.8% (active); in test [16], -77.1% (active); in test [17] (10 µM unless noted), -49.9% (active); in test [18], -49.8% (active). Besides, the growth in test [19] is -54.6% (active).
